From PubChem
PrPC surface inh = reduces human prion protein on the cell surface; inhibition, % at 13.8 µM; AID 720596; 370,000 compounds, 0.43% hits; P04156; cell surface PrPC, TR-FRET read-out; in the data active means inhibition above about 24%; further: 0% = median of the test wells and 100% = reference compound wells
FBA Mtb inh = inhibits M. tuberculosis FBA enzyme. purified M. tuberculosis FBA, fluorescence read-out. AID 588726. inhibition, % at 1 µM. 360,000 compounds, 2.3% hits;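 further: 0% = vehicle and 100% = reference inhibitor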
Target sequence (P9WQA3 whole entry, looked up): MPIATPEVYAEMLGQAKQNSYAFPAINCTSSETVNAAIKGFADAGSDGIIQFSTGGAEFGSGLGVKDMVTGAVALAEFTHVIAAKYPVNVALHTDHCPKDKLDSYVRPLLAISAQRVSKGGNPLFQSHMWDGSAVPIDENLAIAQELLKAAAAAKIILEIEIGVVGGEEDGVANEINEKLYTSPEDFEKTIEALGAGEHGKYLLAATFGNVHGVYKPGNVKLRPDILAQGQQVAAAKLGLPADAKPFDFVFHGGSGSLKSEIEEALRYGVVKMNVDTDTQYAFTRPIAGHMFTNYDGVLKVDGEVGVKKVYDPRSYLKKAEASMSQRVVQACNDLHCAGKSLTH
PrP 5UTR inh = inhibition of PrP 5' UTR reporter expression; cell-based PrP 5' UTR mRNA reporter, plate reader; AID 488862; inhibition, % (concentration not given with the values); 340,000 compounds, 0.35% hits; in the data active means inhibition above about 52%; further: 0 = median of the neutral control wells
BJeLR viability = BJeLR cell viability loss; BJeLR (HRASV12) viability, CellTiter-Glo ATP luminescence, 48 h; inhibition, % (test concentration not listed); 300,000 compounds, 0.17% hits; AID 1554; in the data active means inhibition above about 50%
GDH-TPI counter-1 = counter-screen for M. tuberculosis FBA inhibitors: GDH-TPI coupled enzymes; GDH-TPI coupled enzyme counterscreen, NADH absorbance; AID 588335; 360,000 compounds, 1.2% hits; inhibition, % at 4.8 µM; in the data active means inhibition above about 30%;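 further: 0% = DMSO wells and 100% = wells lacking the enzyme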
PfHsp40 rescue = restores yeast growth despite PfHsp40 toxicity | S. cerevisiae expressing PfHsp40, growth rescue, ATP luminescence | growth rescue, % at 12.5 µM | 340,000 compounds, 0.68% hits | AID 504582; in the data active means growth rescue above about 28%, passing the limit was not always enough;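 further: yeast W303a lacking pdr1 and pdr3 grown in galactose medium; growth measured after three days at 30 °C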
Mtb FBA inh conf = Mtb FBA inhibition, confirmed; shares compounds with FBA Mtb inh; purified M. tuberculosis FBA, fluorescence read-out; inhibition, % at 1 µM; 5,600 compounds, 78% hits;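 further: 0% = vehicle wells and 100% = reference inhibitor wells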
GDH-TPI counter-2 = counter-screen for M. tuberculosis FBA inhibitors: GDH-TPI coupled enzyme inhibition; shares compounds with FBA Mtb inh; GDH-TPI coupled enzyme counterscreen, fluorescence; 5,600 compounds, 81% hits; inhibition, % at 1 µM; AID 652141; in the data active means inhibition above about 10%
Active calls of the source: *; . = not tested or not shown; + = active, no number. Most compounds without a hit are left out; they make up all but 4.5% or so of the library. Unless noted, no stated cut-off is given here; in the data, active means inhibition above about 27%; inactive means the rest.

SMILES | PrPC surface inh | FBA Mtb inh | PrP 5UTR inh | BJeLR viability | GDH-TPI counter-1 | PfHsp40 rescue | Mtb FBA inh conf | GDH-TPI counter-2
C=CCOc1ccc(C2/C(=C(/O)c3ccc(OC)cc3)C(=O)C(=O)N2CCN2CCNCC2)cc1 (stereo not given) | 0 | 0 | -18 | 9 | 4 | 0 | . | .
COc1ccc(S(=O)(=O)N2CCCCC2)cc1NC(=O)CCOc1cc(C)ccc1C | 3 | 2 | -7 | . | 5 | 11 | . | .
O=C(Nc1ccc2c(c1)nc1n2CCN(Cc2ccccc2)C1)c1cccs1 | 0 | 2 | -14 | 4 | 12 | 1 | . | .
Cc1ccc(CNC(=O)O[C@H]2CC[C@@]34CCCN3C(=O)CCC[C@H]4[C@H]2C)cc1 | -2 | . | . | . | . | . | . | .
CC(C)n1nnnc1C1(C)CCCCC(=O)N1Cc1cccc(C(F)(F)F)c1 (stereo not given) | 4 | . | . | . | . | . | . | .
N#Cc1ccc(-c2csc(NC(=O)C3CC3)n2)cc1 | -6 | 50* | -10 | 5 | 5 | 0 | 91* | 71*
O=C(O)Cc1ccc(OCc2ccc(Cl)nc2)cc1 | -8 | -1 | 2 | 13 | -1 | -1 | . | .
Brc1c(CSc2nncn2-c2ccccc2)nc2ncccn12 | -3 | 83* | -4 | -6 | 19 | -1 | 103* | 75*
CCC(C)C(=O)Nc1nnc(-c2cccs2)s1 (stereo not given) | -1 | 32* | -34 | . | 10 | 2 | 51* | 47*
Fc1cccc(Cc2c(-c3ccccc3)nc3c4ccccc4ccn23)c1 | -4 | . | . | . | . | . | . | .
CCc1nc2ccc(C(=O)NC3CCN(Cc4ccccc4)CC3)cn2c1N(CC)Cc1cccc(Br)c1 | -19 | -2 | . | . | 9 | . | . | .
COc1cc(C(c2nnnn2C2CCCC2)N2CCN(C(=O)c3ccco3)CC2)cc(OC)c1OC (stereo not given) | -2 | 1 | -11 | 2 | -7 | 0 | . | .
O=C(O)c1ccccc1Nc1ccnc(Cl)n1 | -6 | 28* | -34 | -1 | 10 | -1 | + | 144*
CCCN(CC(=O)Nc1ccc(Cl)cc1Cl)C(=O)/C=C/c1cccc([N+](=O)[O-])c1 | 3 | 1 | -8 | -12 | 0 | -1 | . | .
O=C(CCN1C(=O)c2cccc3cccc(c23)C1=O)NC1CCS(=O)(=O)C1 (stereo not given) | -27 | 39* | 1 | -2 | 30 | 0 | + | +
Cc1c(OC(C)C(=O)NCCN2CCOCC2)ccc2c3c(c(=O)oc12)CCCC3 (stereo not given) | -8 | 34* | -11 | -1 | 2 | -1 | 50* | 38*
O=C(c1ccc(Cl)cc1)C1CCN(c2ncnc3sccc23)CC1 | 12 | . | . | . | . | . | . | .
Cc1ccc(S(=O)(=O)NC(CC(=O)NCC2CCCO2)c2ccccc2)cc1 (stereo not given) | 3 | -1 | -14 | -3 | -14 | 1 | . | .
Cc1cc(C)c(C#N)c(SCc2nnc(-c3ccccc3[N+](=O)[O-])o2)n1 | -10 | -2 | -38 | 0 | 3 | 2 | . | .
Cc1cc(=O)n2nc(N3CCCC(C(=O)Nc4ccc(C)c(C)c4)C3)sc2n1 (stereo not given) | 8 | -2 | -8 | 6 | 6 | -1 | . | .
O=C(CSc1nnc(Cc2cccs2)n1-c1ccc(Cl)cc1)Nc1ccc(OCc2ccccc2)cc1 | 4 | . | . | . | . | . | . | .
COc1cc(C(=O)N/N=C/c2ccccn2)cc(OC)c1OC | 19 | -1 | -12 | 2 | 1 | 0 | . | .
COCCn1c2nc(=O)n(-c3ccccc3)c(=O)c-2nc2ccccc21 | -58 | -4 | . | . | 18 | . | . | .
CCCN(CC(=O)Nc1ccc(Cl)cc1Cl)C(=O)/C=C/c1cc(OC)ccc1OC | 4 | 28* | -17 | 3 | 7 | 0 | 9 | 3
Cc1cc(=O)oc2cc(OCC(=O)N3C[C@H]4C[C@@H](C3)c3cccc(=O)n3C4)c(Cl)cc12 | -12 | 8 | -12 | -1 | 13 | 0 | . | .
CCCCC1OC23CCCCC2C(C#N)(C(=N)O3)C1(C#N)C#N (stereo not given) | -5 | 42* | -19 | 2 | -11 | 0 | -2 | 3
O=C(NC1CCCC1)C(c1ccccn1)N(C(=O)c1csnn1)c1ccccc1 (stereo not given) | 2 | 0 | -27 | -5 | -4 | 0 | . | .
O=C1c2ccccc2NC(c2ccccc2)N1Cc1ccccc1 (stereo not given) | -2 | 63* | -15 | 5 | -8 | 1 | 39* | 15*
Cc1cccc(NC(=O)Nc2cccc(C)n2)n1 | -2 | 2 | -27 | -15 | 4 | -1 | . | .
